# Records with an inconclusive call do not appear. Where a call stands in place of a potency, no number is given. Values without a mark were called inactive. The source made the active and inactive calls. Calls follow the shape of the dose curve; as a rule, active = well fitted curve in the direction sought with a large enough effect; inconclusive = small, poorly fitted or top-dose-only effect, or another doubt; inactive = no such curve, though single readings can be large; an effect the other way counts as inactive or inconclusive.
# Tests used:
# [1] = Primary qHTS for inhibitors of nuclear receptor binding SET domain protein 2 (NSD2) in an isogenic RCH-ACV NSD2 p.E1099K mutant (9B) (AID 1645876)
# [2] = Primary qHTS for inhibitors of nuclear receptor binding SET domain protein 2 (NSD2) in an RCH-ACV wild type WT cells (2C) (AID 1645877)
# Also: nearly all actives have a fitted effect of over 70% in size.
# Potency is read from the fitted curve at half-maximal effect.
smiles,measurement,setting,value
CC1(C)CC[C@]2(C(=O)OC3OC(CO)C(O)C(O)C3O)CC[C@]3(C)C(=CCC4[C@@]5(C)CC[C@H](OC6OC(C(=O)O)C(O)C(OC7OC(CO)C(O)C(O)C7O)C6O)C(C)(C)C5CC[C@]43C)C2C1 (some centres not stated),"activity change, negative = viability loss",[1],-3.97% [at 9.23 µM]
same,"activity change, negative = cell killing",[2],-7.21% [at 9.23 µM]
CC(=O)c1c(O)cc(O[C@@H]2O[C@H](CO)[C@@H](O)[C@H](O)[C@H]2O)cc1O,Potency,[1],inactive
same,Potency,[2],inactive
CC(O)CCC1C(CO[C@@H]2O[C@H](CO)[C@@H](O)[C@H](O)[C@H]2O)CC(O)CC1(C)C (some centres not stated),Potency,[1],inactive
same,Potency,[2],inactive
O=C(O)c1cc(I)ccc1NC(=O)[C@H](Cc1ccccc1)NCc1ccccc1,Potency,[1],inactive
same,Potency,[2],inactive
C=C(C)C(=O)O[C@H]1C[C@@](C)(O)C(=O)CC(O)/C(C)=C\[C@H]2OC(=O)C(=C)[C@H]12 (some centres not stated),Potency,[1],4010 nM (active)
same,Potency,[2],1270 nM (active)
C/C=C(/COC(=O)/C(C)=C/C)C(=O)OC(CC)c1ccc(OC)c(OC)c1 (configuration not stated),Potency,[1],inactive
same,Potency,[2],inactive
O=C1NC2CCc3nc4ccccc4c(=O)n3C2=Nc2ccccc21 (configuration not stated),Potency,[1],inactive
same,Potency,[2],inactive
CC(=O)CC1CCC(C(C)C(=O)OCC(O)CO)O1 (configuration not stated),Potency,[1],inactive
same,Potency,[2],inactive
OC[C@H]1O[C@@H](O[C@H]2[C@H](OCCc3ccccc3)O[C@H](CO)[C@@H](O)[C@@H]2O)[C@H](O)[C@@H](O)[C@@H]1O,Potency,[1],inactive
same,Potency,[2],inactive
CC1(C)CC[C@]2(C(=O)O)CC[C@]3(C)C(=CCC4[C@@]5(C)CC[C@H](O[C@@H]6O[C@H](C(=O)O)[C@@H](O[C@@H]7OC[C@@H](O)[C@H](O)[C@H]7O)[C@H](O)[C@H]6O)C(C)(C)C5CC[C@]43C)C2C1O (some centres not stated),Potency,[1],inactive
same,Potency,[2],inactive
CC1OC(O[C@H]2CC[C@@]3(C)C(CC[C@]4(C)C3CC=C3C5CC(C)(C)CC[C@]5(C(=O)OC5OC(CO)C(OC6OC(COC7OCC(O)C(O)C7O)C(O)C(O)C6O)C(O)C5O)CC[C@]34C)C2(C)C)C(O)C(O)C1OC1OCC(OC2OCC(O)C(O)C2O)C(O)C1O (some centres not stated),outcome,[1],inactive [at 9.23 µM]
same,"activity change, negative = cell killing",[2],2.24% [at 9.23 µM]
CC1=C(CCC(C)CC(=O)O)[C@@]2(C)CCCC(C)(C)C2CC1=O (some centres not stated),Potency,[1],inactive
same,Potency,[2],inactive
C=C1C(O)C(O)C2(CC3C(C)=CCC4C(C)(CO)CCCC34C)OC2C1O (configuration not stated),Potency,[1],inactive
same,Potency,[2],inactive
CC(=O)OC1C(=O)C2(C)C(O)CC3OCC3(OC(C)=O)C2C(OC(=O)c2ccccc2)C2(O)CC(OC(=O)C(O)C(NC(=O)c3ccccc3)c3ccccc3)C(C)=C1C2(C)C (configuration not stated),Potency,[1],5.2 nM (active)
same,Potency,[2],6.5 nM (active)
CC(C)(O)CC(CO)NC(=O)CC(O)CC(=O)Cc1ccccc1 (configuration not stated),Potency,[1],inactive
same,Potency,[2],inactive
C[C@@H]1CC[C@]2(C(=O)OC3OC(CO)C(O)C(O)C3O)CC[C@]3(C)C(=CCC4[C@@]5(C)CC[C@H](O)[C@](C)(C(=O)O)C5CC[C@]43C)C2[C@]1(C)O (some centres not stated),Potency,[1],inactive
same,Potency,[2],inactive
